# In ChEMBL document CHEMBL1961873, “Compounds: GSK PKIS; Assays: Nanosyn kinase panel” (2012):
# Experiments:
# [1] = target: Tyrosine-protein kinase Fyn (Homo sapiens) (UniProt P06241); conditions: at 1 µM
# [2] = target: Tyrosine-protein kinase HCK (Homo sapiens) (UniProt P08631); conditions: at 0.1 µM
# [3] = target: Tyrosine-protein kinase HCK (Homo sapiens) (UniProt P08631); conditions: at 1 µM
# [4] = target: Insulin-like growth factor 1 receptor (Homo sapiens) (UniProt P08069); conditions: at 0.1 µM
# [5] = target: Insulin-like growth factor 1 receptor (Homo sapiens) (UniProt P08069); conditions: at 1 µM
# [6] = target: Insulin receptor (Homo sapiens) (UniProt P06213); conditions: at 0.1 µM
# [7] = target: Insulin receptor (Homo sapiens) (UniProt P06213); conditions: at 1 µM
# [8] = target: Insulin receptor-related protein (Homo sapiens) (UniProt P14616); conditions: at 0.1 µM
# [9] = target: Insulin receptor-related protein (Homo sapiens) (UniProt P14616); conditions: at 1 µM
# [10] = target: T1, Tyrosine-protein kinase ITK/TSK (Homo sapiens) (UniProt Q08881); conditions: at 0.1 µM
# T1 sequence (whole entry): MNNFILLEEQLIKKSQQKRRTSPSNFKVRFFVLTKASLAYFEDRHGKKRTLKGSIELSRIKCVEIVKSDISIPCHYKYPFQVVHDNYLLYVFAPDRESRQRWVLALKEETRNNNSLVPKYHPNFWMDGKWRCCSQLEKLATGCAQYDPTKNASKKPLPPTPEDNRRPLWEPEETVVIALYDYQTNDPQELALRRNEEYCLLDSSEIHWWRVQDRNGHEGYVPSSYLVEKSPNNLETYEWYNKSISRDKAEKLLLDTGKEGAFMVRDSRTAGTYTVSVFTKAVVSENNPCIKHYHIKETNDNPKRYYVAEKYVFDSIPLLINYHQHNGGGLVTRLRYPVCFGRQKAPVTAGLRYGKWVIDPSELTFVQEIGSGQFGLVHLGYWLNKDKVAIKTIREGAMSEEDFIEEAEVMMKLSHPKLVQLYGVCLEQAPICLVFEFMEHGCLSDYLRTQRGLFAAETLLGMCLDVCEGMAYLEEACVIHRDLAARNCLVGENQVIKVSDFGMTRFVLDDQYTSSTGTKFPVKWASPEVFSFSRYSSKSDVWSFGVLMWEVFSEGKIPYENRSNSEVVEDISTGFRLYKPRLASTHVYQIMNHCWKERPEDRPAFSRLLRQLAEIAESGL
# [11] = target: T1, Tyrosine-protein kinase ITK/TSK (Homo sapiens); conditions: at 1 µM
# [12] = target: Tyrosine-protein kinase JAK1 (Homo sapiens) (UniProt P23458); conditions: at 0.1 µM
# [13] = target: Tyrosine-protein kinase JAK1 (Homo sapiens) (UniProt P23458); conditions: at 1 µM
# [14] = target: Tyrosine-protein kinase JAK2 (Homo sapiens) (UniProt O60674); conditions: at 0.1 µM
# [15] = target: Tyrosine-protein kinase JAK2 (Homo sapiens) (UniProt O60674); conditions: at 1 µM
# [16] = target: T2, Tyrosine-protein kinase JAK3 (Homo sapiens) (UniProt P52333); conditions: at 0.1 µM
# T2 sequence (whole entry): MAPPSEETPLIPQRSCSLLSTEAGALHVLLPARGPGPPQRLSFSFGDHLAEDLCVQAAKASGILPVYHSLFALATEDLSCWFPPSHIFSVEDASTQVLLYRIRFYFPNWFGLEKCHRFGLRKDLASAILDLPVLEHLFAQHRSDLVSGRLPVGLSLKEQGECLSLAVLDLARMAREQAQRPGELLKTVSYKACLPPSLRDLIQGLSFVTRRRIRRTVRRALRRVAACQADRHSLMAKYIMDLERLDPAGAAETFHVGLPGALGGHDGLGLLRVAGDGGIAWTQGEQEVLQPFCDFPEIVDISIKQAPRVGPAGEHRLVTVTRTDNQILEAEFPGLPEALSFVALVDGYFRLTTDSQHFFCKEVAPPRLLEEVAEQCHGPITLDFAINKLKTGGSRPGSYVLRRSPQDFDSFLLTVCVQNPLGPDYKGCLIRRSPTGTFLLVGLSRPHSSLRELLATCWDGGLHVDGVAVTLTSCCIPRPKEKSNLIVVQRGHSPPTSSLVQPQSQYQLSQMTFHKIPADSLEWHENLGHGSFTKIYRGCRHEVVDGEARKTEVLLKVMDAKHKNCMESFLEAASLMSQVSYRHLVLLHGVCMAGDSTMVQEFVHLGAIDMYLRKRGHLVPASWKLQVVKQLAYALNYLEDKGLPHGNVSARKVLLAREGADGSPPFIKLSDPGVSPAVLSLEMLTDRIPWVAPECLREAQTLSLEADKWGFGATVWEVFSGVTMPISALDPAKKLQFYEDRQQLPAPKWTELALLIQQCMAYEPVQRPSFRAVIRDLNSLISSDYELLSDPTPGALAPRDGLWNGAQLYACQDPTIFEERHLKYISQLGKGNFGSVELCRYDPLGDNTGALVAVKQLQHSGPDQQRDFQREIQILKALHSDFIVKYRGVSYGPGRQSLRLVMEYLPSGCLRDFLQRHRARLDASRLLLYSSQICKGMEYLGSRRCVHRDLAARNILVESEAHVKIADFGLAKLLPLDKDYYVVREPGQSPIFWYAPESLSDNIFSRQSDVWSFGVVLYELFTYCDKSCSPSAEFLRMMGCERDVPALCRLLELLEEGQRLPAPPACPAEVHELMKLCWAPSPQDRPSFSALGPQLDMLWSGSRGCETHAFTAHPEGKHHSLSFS
# [17] = target: T2, Tyrosine-protein kinase JAK3 (Homo sapiens); conditions: at 1 µM
# [18] = target: Vascular endothelial growth factor receptor 2 (Homo sapiens) (UniProt P35968); conditions: at 0.1 µM
# [19] = target: Vascular endothelial growth factor receptor 2 (Homo sapiens) (UniProt P35968); conditions: at 1 µM
# [20] = target: Mast/stem cell growth factor receptor Kit (Homo sapiens) (UniProt P10721); conditions: at 0.1 µM;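 also: values are mean inhibition of KIT, from the GSK PKIS dataset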
# Tyrosine-protein kinase JAK2 (Homo sapiens), sequence (O60674 whole entry): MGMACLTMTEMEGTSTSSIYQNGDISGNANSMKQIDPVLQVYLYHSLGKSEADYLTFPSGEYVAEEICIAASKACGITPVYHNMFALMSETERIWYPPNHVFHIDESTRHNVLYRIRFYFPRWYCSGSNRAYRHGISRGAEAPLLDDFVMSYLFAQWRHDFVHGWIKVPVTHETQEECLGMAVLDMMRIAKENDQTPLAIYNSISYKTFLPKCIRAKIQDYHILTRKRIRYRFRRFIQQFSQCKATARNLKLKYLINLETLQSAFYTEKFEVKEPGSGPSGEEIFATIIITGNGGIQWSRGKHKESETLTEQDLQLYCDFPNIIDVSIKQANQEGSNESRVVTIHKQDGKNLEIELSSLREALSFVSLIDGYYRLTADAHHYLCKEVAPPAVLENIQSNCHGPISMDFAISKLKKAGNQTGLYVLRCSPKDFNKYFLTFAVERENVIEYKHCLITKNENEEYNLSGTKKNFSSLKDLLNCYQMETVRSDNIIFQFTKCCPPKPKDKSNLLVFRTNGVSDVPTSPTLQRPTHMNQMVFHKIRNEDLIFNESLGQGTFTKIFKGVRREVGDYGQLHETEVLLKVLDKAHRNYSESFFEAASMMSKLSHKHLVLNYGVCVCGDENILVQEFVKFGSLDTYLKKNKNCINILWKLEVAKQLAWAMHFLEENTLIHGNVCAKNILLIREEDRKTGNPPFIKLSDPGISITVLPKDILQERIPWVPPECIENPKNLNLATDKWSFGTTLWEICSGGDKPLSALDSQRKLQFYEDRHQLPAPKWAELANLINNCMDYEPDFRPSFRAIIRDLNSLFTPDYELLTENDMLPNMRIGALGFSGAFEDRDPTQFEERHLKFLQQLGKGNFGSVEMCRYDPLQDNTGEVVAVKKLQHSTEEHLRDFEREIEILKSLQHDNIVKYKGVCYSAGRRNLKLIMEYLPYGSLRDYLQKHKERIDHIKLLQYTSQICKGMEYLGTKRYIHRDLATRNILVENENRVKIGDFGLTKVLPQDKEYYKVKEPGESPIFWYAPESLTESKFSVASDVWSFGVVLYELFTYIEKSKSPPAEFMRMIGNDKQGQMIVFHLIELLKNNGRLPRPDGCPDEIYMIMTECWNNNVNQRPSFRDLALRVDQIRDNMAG
# Tyrosine-protein kinase HCK (Homo sapiens), sequence (P08631 2-526 limits assumed): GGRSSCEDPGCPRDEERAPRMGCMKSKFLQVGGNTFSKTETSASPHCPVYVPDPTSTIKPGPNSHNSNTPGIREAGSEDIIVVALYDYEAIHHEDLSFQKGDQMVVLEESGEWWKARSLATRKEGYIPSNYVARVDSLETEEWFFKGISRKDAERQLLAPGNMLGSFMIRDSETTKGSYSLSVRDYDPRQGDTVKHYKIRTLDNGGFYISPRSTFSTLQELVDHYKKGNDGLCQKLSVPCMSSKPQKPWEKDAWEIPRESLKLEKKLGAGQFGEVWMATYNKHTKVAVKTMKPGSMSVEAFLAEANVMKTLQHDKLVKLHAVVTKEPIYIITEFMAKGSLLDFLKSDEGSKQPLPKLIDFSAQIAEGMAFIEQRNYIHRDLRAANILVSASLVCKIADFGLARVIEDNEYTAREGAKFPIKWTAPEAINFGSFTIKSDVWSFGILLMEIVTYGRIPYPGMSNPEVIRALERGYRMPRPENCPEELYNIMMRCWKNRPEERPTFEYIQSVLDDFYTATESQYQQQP
# Insulin-like growth factor 1 receptor (Homo sapiens), sequence (P08069 31-736 limits assumed): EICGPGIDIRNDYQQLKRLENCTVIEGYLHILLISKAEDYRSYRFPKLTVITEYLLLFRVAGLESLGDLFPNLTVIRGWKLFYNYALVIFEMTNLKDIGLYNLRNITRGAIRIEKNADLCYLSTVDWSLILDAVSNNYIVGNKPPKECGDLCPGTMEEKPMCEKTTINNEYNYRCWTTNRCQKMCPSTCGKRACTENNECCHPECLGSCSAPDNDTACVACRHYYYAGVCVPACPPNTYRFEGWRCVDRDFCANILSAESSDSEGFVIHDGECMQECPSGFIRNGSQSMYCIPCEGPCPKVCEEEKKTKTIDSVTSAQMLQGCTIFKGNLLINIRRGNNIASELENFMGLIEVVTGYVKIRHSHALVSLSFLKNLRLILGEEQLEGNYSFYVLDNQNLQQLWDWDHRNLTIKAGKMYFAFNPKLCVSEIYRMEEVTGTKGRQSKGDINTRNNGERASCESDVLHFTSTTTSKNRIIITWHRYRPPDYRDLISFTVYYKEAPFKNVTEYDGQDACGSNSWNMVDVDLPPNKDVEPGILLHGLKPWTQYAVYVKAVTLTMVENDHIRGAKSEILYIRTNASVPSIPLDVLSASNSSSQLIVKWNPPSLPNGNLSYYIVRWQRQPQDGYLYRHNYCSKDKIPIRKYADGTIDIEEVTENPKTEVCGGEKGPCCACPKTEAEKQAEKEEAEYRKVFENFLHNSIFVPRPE
# Insulin-like growth factor 1 receptor (Homo sapiens), sequence (P08069 741-1367 limits assumed): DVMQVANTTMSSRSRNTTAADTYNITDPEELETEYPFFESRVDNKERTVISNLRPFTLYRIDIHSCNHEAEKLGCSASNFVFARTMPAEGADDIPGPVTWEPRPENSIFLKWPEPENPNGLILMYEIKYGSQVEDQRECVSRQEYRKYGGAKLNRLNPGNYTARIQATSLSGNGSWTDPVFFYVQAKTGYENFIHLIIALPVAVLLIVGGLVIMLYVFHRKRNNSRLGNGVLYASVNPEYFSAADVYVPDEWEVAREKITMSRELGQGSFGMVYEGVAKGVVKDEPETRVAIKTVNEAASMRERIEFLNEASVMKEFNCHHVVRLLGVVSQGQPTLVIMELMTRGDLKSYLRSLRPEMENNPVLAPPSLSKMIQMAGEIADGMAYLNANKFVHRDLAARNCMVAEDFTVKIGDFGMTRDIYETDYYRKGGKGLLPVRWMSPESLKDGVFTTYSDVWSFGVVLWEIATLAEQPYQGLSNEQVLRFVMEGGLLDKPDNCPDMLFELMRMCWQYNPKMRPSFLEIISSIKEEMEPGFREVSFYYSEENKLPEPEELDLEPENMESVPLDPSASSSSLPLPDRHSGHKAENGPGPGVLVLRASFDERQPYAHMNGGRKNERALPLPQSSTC
# Insulin receptor (Homo sapiens), sequence (P06213 28-758 limits assumed): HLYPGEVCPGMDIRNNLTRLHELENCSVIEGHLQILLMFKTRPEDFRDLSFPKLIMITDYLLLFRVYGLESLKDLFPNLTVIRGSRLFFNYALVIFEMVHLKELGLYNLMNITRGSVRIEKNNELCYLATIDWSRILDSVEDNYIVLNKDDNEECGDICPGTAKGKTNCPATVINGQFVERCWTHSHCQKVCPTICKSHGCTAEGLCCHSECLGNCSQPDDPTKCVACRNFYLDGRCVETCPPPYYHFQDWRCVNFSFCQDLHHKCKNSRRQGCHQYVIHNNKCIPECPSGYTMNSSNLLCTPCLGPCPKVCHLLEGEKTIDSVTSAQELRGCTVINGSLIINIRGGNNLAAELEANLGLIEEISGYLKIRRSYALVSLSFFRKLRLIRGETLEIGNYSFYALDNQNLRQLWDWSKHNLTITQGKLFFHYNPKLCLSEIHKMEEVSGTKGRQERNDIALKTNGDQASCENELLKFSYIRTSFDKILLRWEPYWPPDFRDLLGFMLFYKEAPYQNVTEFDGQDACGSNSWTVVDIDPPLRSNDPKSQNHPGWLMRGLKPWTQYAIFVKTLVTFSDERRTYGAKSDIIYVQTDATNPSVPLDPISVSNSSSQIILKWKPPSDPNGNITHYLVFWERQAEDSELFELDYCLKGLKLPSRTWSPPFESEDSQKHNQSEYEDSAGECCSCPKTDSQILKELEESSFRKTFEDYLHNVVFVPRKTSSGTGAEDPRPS
# Insulin receptor (Homo sapiens), sequence (P06213 763-1382 limits assumed): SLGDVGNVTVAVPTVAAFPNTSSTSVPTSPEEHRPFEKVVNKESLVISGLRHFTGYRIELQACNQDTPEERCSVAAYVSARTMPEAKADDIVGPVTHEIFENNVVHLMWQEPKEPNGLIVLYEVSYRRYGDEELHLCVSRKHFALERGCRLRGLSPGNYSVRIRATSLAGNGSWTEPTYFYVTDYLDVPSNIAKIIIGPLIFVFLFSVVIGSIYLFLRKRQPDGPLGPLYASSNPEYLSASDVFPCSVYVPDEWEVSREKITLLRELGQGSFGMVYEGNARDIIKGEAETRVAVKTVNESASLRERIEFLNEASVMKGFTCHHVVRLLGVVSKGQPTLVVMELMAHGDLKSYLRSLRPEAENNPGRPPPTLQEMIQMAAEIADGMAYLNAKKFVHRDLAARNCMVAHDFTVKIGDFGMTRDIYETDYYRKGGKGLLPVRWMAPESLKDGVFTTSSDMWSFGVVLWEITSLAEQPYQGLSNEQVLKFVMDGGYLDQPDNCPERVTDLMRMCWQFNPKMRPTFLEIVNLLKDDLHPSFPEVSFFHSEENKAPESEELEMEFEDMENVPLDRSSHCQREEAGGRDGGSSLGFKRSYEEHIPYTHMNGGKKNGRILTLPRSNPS
# Tyrosine-protein kinase Fyn (Homo sapiens), sequence (P06241 2-537 limits assumed): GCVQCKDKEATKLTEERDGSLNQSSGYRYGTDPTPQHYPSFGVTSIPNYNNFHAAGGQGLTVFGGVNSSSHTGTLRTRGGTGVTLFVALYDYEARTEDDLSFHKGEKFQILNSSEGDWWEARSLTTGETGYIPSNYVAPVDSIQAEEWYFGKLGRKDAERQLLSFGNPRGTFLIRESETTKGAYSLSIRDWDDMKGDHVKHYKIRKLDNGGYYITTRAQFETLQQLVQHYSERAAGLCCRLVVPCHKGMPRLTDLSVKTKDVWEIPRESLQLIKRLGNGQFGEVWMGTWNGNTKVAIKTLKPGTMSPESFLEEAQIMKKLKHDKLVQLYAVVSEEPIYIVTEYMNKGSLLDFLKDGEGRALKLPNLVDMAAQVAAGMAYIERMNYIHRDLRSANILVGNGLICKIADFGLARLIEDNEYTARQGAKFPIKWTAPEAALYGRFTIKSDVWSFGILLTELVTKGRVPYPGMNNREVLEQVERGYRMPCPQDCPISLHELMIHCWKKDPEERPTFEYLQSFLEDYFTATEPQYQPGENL
Compound,inhibition [1],inhibition [2],inhibition [3],inhibition [4],inhibition [5],inhibition [6],inhibition [7],inhibition [8],inhibition [9],inhibition [10],inhibition [11],inhibition [12],inhibition [13],inhibition [14],inhibition [15],inhibition [16],inhibition [17],inhibition [18],inhibition [19],inhibition [20]
CCN(CC)S(=O)(=O)c1ccc(OC)c(Nc2ncc(-c3ccccc3)o2)c1,45.2%,7.41%,28.1%,7.86%,7.98%,2.78%,2.35%,0.57%,0.72%,0.31%,2.62%,1.87%,0.33%,0.36%,1.73%,-0.47%,2.16%,31.3%,68%,33.5%
CNC(=O)c1cc(-c2ccc(F)cc2)cc(-c2ccc(S(=O)(=O)N3CCCC3)cc2)c1N,5.48%,2.71%,3.16%,0.57%,1.32%,4.78%,5.39%,-0.17%,1.33%,1.41%,0.87%,0.17%,1.74%,1.75%,3.18%,-1.74%,-0.38%,1.67%,6.2%,3.86%
CCCN1CCC(c2ccc(Nc3nc(Nc4cc(F)ccc4C(N)=O)c4cc[nH]c4n3)c(OC)c2)CC1,25.1%,5.95%,11.5%,91.8%,93.6%,97.5%,97.3%,93.3%,97.2%,1.62%,7.34%,2.55%,20.8%,0.71%,2.85%,-0.92%,0.07%,6.99%,18.6%,7.64%
CCCN(CCS(C)(=O)=O)Cc1ccc(-c2ccc3ncnc(Nc4ccc(OCc5cccc(F)c5)c(Cl)c4)c3c2)o1,2.14%,4.4%,8.65%,0.58%,1.93%,5.38%,5.24%,0.9%,1.54%,0.49%,1.15%,-0.11%,4.59%,0.69%,3.22%,0.2%,2.79%,4.89%,8.91%,2.87%
COc1cc(N2CCN(C(C)C)CC2)ccc1Nc1nc(Nc2ccc(F)cc2C(N)=O)c2cc[nH]c2n1,9.69%,3.05%,7.94%,101%,101%,103%,102%,76.1%,96.7%,2.65%,5.47%,3.68%,2.03%,2.05%,2.59%,0.12%,11.6%,4.96%,15.3%,-0.57%
CNC(=O)c1cccc(C#Cc2cncnc2Nc2ccc(OCc3cccc(F)c3)c(Cl)c2)c1,5.06%,2.16%,2.54%,-0.34%,-0.55%,-2.02%,-0.61%,0.75%,0.96%,-0.18%,-0.18%,-1.06%,7.9%,0.28%,1.34%,-1.04%,1.79%,1.34%,3.79%,2.56%
CCn1c(-c2nonc2N)nc2c(C#CC(C)(C)O)nc(OC[C@H](N)c3ccccc3)cc21,4.61%,2.17%,9.34%,6.38%,2.6%,7.87%,1.38%,0.82%,2.71%,2.08%,1.49%,1.86%,-0.29%,-0.06%,1.71%,-2%,-0.34%,59.6%,96.1%,3.94%
N#Cc1c(NC(=O)c2ccc(F)cc2)sc2c1CCCC2,3.42%,1.68%,3.88%,0.23%,-0.52%,3.54%,2.79%,-2.15%,-0.16%,0.64%,0.63%,1.63%,6.11%,-0.41%,0.9%,0.53%,2.52%,4.31%,6.96%,6.24%
O=C(O[C@H]1CN[C@H](C#Cc2cc3ncnc(Nc4ccc(Cc5ccccc5)cc4)c3s2)C1)N1CCOCC1,5.81%,1.46%,6.92%,-3.02%,-1.17%,-0.74%,-2.74%,0.8%,1.05%,-0.73%,0.7%,0.98%,1.8%,-0.09%,-0.66%,-2.28%,-1.16%,-0.84%,5.75%,2.78%
Cc1cccc(Nc2ncc(-c3ccccc3)o2)c1,8.62%,4.6%,10.2%,4.44%,1.6%,3.27%,2.89%,2.57%,1.2%,2.38%,3.08%,2.19%,0.42%,2%,2.63%,-0.81%,-0.44%,4.96%,21.3%,38.5%
CC(C)(CO)CNC(=O)c1ccc2c(c1)/C(=N/Nc1ccc(S(N)(=O)=O)cc1)C(=O)N2,53.7%,0.91%,21.2%,-4.8%,-2.3%,-1.59%,-0.37%,-2%,-2.31%,-1.6%,1.2%,1.29%,2.13%,-1.03%,1.02%,-0.67%,13.5%,9.03%,56%,-4.53%
CN1CCC(n2cnc(-c3ccc(F)cc3)c2-c2ccnc(N)n2)CC1,7.42%,3.15%,7.9%,0.43%,3.19%,2.01%,5.41%,0.89%,1.43%,1.04%,6.65%,1.99%,8.12%,0.06%,0.49%,-0.36%,-2.05%,3.28%,10.8%,1.87%
Fc1ccc(-c2nn3ncccc3c2-c2ccnc(Nc3ccc4c(c3)OCCO4)n2)cc1,88%,26.3%,71.5%,8.14%,3.49%,7.04%,18.3%,2.61%,1.61%,1.51%,0.31%,3.02%,2.04%,0.34%,1.88%,-0.15%,-1.41%,30.6%,75.5%,60.7%
CCn1c(-c2nonc2N)nc2c(C#CC(C)(C)O)ncc(OC3CCNCC3)c21,5.91%,3.4%,7.03%,1.97%,2.36%,1.46%,3.32%,1.16%,2.07%,1.99%,2.09%,3.54%,3.51%,1.5%,2.39%,-2.24%,-1.24%,27.1%,76.1%,2.24%
NS(=O)(=O)c1ccc(Nc2ncc(-c3ccccc3)o2)cc1,5.41%,4.43%,10.7%,3.39%,3.81%,2.2%,4.14%,3.04%,1.16%,1.19%,2.34%,3.09%,5.63%,0.87%,3.74%,-0.66%,3.55%,6.16%,23.6%,38.7%
COc1cc(Nc2nccc(Nc3ccc4c(C)n[nH]c4c3)n2)cc(OC)c1OC,85.4%,31.2%,67.7%,28%,76.8%,13.1%,64.7%,1.88%,3.74%,2.37%,7.07%,17.8%,66.5%,35.6%,72.5%,1.48%,27.8%,74.9%,72.5%,77.3%
CN(C)CCOc1ccc(-c2nc(-c3ccncc3)c(-c3ccc4c(c3)CC/C4=N\O)[nH]2)cc1,8.51%,3.04%,8.01%,4.59%,3.85%,5.62%,2.19%,6.12%,3.86%,0.77%,1.79%,3.43%,1.76%,1.76%,1.36%,-1.43%,0.64%,3.5%,5.84%,4.23%
